# The list is not random: actives were taken first. Their share in the collection is about 3.1%.
# ATG4B inhibitor = ATG4B (human) cysteine protease inhibition | Q9Y4P1 | ATG4B cleavage of LC3-PLA2, NBD-HPC fluorescence, 1 h | inhibition, % at 8.33 µM | 0.51% of 340,000 active; in the data active = inhibition above about 40%
# Calb FLC = C. albicans growth modulation with fluconazole; C. albicans CaCi-2 (fluconazole-resistant clinical isolate) + fluconazole, Alamar Blue growth, 48 h; growth inhibition, % (no concentration beside the values); 0.57% of 300,000 active; AID 1979;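 active = growth inhibition above about 58% in most replicates, limit read from the data, passing the limit was not always enough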;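 note: all wells also contain fluconazole at 8 µg/ml as a sub-toxic cotreatment; 0% = median of DMSO wells and 100% = median of geldanamycin control wells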
# SUMO Mot1 rescue = SUMOylation pathway inhibition by Mot1-301 growth rescue; 1% of 320,000 active; growth rescue, % at 18.8 µM; S. cerevisiae Mot1-301 growth rescue, ATP luminescence, 38.5C; percent above DMSO median, 100 means doubled;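 active = every valid replicate shows activation above 250% relative to neutral control wells; inactive = the rest, any valid replicate at or below 250%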;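 note: OY570 slx delta 5 strain wells were the positive control but not used for scaling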
# FAS TE block = blocks the thioesterase domain of human fatty acid synthase; P49327; recombinant FAS-TE, OMFH fluorogenic substrate, fluorescence endpoint; inhibition, % at 15 µM; 0.67% of 360,000 active;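 active = compounds whose normalised, plate-corrected inhibition of enzyme fluorescence in the single-dose primary screen is 50% or more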;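 note: 0% = DMSO with enzyme and 100% = substrate without enzyme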
# Target sequence (P49327 whole entry, looked up, the tested form may be a part): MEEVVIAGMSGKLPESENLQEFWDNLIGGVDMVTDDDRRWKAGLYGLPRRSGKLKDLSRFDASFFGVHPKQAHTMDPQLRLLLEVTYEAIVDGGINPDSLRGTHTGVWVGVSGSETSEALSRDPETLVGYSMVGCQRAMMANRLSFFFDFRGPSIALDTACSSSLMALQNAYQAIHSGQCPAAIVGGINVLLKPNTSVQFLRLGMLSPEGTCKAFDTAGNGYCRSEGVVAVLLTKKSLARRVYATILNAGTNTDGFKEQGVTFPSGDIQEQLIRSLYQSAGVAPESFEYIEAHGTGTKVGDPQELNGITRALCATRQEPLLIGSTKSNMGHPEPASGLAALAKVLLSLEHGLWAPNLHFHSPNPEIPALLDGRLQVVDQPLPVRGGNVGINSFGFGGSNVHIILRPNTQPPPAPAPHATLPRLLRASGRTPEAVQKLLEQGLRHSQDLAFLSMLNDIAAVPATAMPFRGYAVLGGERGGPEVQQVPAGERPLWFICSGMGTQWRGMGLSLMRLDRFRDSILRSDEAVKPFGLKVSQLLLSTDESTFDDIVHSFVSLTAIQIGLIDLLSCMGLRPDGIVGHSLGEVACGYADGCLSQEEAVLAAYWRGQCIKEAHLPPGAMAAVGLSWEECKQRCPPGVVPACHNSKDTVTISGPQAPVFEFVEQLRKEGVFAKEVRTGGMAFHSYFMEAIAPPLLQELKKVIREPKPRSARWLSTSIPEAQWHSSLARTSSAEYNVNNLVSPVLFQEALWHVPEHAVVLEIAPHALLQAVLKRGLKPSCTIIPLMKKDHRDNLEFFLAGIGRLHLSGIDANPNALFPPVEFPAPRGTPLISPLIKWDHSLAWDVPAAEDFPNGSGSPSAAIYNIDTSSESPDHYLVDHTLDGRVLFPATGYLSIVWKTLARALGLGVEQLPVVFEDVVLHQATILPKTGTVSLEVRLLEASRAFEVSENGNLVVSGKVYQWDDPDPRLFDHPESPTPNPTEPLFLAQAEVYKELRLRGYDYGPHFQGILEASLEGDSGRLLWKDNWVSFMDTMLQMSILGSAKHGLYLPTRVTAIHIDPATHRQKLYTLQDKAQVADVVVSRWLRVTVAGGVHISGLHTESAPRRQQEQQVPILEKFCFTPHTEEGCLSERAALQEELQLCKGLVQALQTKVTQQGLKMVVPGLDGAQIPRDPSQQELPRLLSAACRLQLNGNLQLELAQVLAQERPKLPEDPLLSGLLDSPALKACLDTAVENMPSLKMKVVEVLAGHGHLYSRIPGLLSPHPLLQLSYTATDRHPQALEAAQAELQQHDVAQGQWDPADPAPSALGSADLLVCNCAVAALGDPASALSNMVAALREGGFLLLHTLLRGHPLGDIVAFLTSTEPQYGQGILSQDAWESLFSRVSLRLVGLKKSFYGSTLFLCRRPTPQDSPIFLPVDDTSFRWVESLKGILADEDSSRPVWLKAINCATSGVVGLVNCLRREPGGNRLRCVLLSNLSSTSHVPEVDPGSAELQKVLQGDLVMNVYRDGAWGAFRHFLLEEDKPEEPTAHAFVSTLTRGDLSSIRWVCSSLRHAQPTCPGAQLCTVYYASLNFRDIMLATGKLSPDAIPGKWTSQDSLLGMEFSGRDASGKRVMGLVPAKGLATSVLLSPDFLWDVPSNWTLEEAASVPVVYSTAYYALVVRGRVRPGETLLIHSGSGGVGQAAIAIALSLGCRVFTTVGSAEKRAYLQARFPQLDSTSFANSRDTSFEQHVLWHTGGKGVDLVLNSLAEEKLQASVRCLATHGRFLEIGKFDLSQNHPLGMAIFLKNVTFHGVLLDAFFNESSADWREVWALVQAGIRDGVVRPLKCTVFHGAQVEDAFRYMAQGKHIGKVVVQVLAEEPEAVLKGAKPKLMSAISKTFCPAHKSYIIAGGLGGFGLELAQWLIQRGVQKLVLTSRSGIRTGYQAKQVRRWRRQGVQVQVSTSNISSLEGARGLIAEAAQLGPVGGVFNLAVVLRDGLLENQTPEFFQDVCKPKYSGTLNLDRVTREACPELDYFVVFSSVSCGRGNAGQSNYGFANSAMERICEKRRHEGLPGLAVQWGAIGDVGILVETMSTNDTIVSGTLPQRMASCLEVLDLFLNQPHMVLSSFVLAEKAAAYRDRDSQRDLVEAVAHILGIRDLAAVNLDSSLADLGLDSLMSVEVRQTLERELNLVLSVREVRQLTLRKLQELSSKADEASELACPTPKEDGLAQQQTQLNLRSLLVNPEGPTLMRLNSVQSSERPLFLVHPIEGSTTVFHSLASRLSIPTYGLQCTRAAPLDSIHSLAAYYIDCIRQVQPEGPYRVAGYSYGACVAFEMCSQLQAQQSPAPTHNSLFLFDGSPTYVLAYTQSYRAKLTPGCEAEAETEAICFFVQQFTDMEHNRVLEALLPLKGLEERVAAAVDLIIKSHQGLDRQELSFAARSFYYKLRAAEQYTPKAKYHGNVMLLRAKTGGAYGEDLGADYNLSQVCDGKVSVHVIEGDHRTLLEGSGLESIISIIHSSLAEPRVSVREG
# NadD inh = NadD (S. aureus) enzyme inhibition. 0.78% of 360,000 active. purified NadD enzyme, colorimetric absorbance read-out. inhibition, % at 20 µM; in the data active = inhibition above about 26%
# NadD conf = NadD (S. aureus) inhibition, single concentration confirmation | shares compounds with NadD inh | purified S. aureus NadD, colorimetric enzyme assay | inhibition, % at 20 µM | 13% of 2,000 active | AID 624309; in the data active = inhibition mostly above about 42%, no sharp cut-off; inactive = mostly below about 42%
# Numbers without * were called inactive; ? = inconclusive; · = not tested or not shown.
SMILES,ATG4B inhibitor,Calb FLC,SUMO Mot1 rescue,FAS TE block,NadD inh,NadD conf
CC(C)(C)OC(=O)N1C[C@H](O)C[C@H]1C(=O)OCC(=O)c1ccc([N+](=O)[O-])cc1,-2.2,3.7,86.0,-4.0,-6.7,·
O=C(Nc1ccc(Oc2ccc(NC(=O)Nc3ccc([N+](=O)[O-])cc3)cc2)cc1)Nc1ccc([N+](=O)[O-])cc1,11.1,-6.8,-2.6,24.0,32.0*,-3.6
C/C(=N\Nc1nnc(-c2ccccc2)c(-c2ccccc2)n1)c1cccc([N+](=O)[O-])c1,1.3,-6.3,-16.3,-8.4,32.6*,3.3
Nc1c(C(=O)NCc2ccco2)c2nc3ccccc3nc2n1CCc1ccc(F)cc1,1.7,5.3,-2.7,15.0,38.5*,4.4
Cc1cccc(COCCN2CCN(S(=O)(=O)c3ccccc3)CCC2=O)c1,3.6,6.9,-1.6,-5.5,1.1,·
CC1=C/C(=C\C=C(C#N)C#N)N(C)c2ccccc21,0.6,5.3,-13.8,3.9,0.2,·
Cc1ccc(NC2=C/C(=N/S(=O)(=O)c3cccs3)c3ccccc3C2=O)cc1C,-1.3,-0.2,-14.7,-6.6,0.4,·
COc1ccc(OC)c(NC(=O)C2(C)CCN2CCOc2ccccc2)c1 (stereo not given),·,·,·,16.5,-2.9,·
O=C(CSc1nc2scc(-c3ccco3)c2c(=O)n1-c1ccccc1)NCC1CCCO1 (stereo not given),0.2,24.6,3.6,-4.3,30.1*,37.3
CC(C)C[C@@H](CNCC(=O)[C@H](Cc1c[nH]c2ccccc12)NC(=O)c1[nH]cnc1C(=O)N[C@@H](C)CN)NC(=O)c1nc[nH]c1C(=O)N[C@@H](Cc1ccccc1)C(=O)O,16.4,·,·,-11.3,33.9*,43.3
O=C(Cc1cccc2ccccc12)N/N=C/c1ccc2cccc(O)c2n1,9.8,1.6,-43.4,13.9,29.7*,37.3
O=C(COC(=O)c1c[nH]c(=O)[nH]c1=O)Nc1cccc([N+](=O)[O-])c1,1.4,·,-0.9,3.7,-2.6,·
CC(Sc1ncnc2sc(-c3ccccc3)cc12)C(=O)NCC1CCCO1 (stereo not given),-10.8,-1.3,-17.1,4.6,-7.0,·
COc1ccc(/C=C2/SC(=O)N(CCC(=O)Nc3ccc(S(=O)(=O)Nc4nccs4)cc3)C2=O)cc1,-5.8,-13.7,-21.2,-7.4,68.6*,49.0*
O=C(Nc1cccc(-c2nc3ccccc3s2)c1)c1cc(-n2cnnc2)ccc1Cl,-20.1,59.4,19.0,32.9,39.6*,0.8
Cc1ccc(-n2[nH]c(C)c(C=Nc3ccc(S(=O)(=O)Nc4nccs4)cc3)c2=O)cc1C,19.1,-13.7,-26.1,-1.0,41.8*,51.8*
COc1ccc(C(O)(CCN2CCOCC2)c2ccccc2)cc1 (stereo not given),-8.2,-9.4,-4.3,-2.9,-2.3,·
Nc1ccc2ccc(O)cc2c1,-11.2,·,·,-3.9,10.2,·
CN(C)c1ccc(/C=N/NC(=O)c2nnn(-c3nonc3N)c2CN(C)c2ccccc2)cc1,2.5,?,8.3,-12.2,37.4*,37.6
Cc1ccc(F)c(C2C3C=CCC(c4cccc(-c5ccc(N(C)C)cc5)c4)C3C(=O)N2Cc2ccccc2)c1 (stereo not given),1.2,-8.5,29.1,35.1,43.1*,18.2
CC1=C(C(=O)Nc2cccc(C)c2C)C(c2cccs2)NC(=S)N1 (stereo not given),-10.1,0.3,-1.4,-11.9,-3.0,·
Oc1ccc(Cc2ccccc2)c2cccnc12,1.2,·,·,1.1,0.7,·
O=C(CSC(=S)N1CCN(c2ccccc2)CC1)Nc1nc(-c2ccccc2)c(-c2ccccc2)o1,-5.8,-8.5,-8.0,17.9,35.2*,2.3
CCN=C1S/C(=C\c2ccc(Sc3ccc(Cl)cc3)o2)C(=O)N1CC,-8.0,0.7,·,14.8,19.8,·
Cn1c2ccccc2c(=O)c2ccc(NCCc3cccs3)cc21,6.5,·,91.2,5.2,35.7*,3.0
SMILES,ATG4B inhibitor,Calb FLC,SUMO Mot1 rescue,FAS TE block,NadD inh,NadD conf
COc1ccc(CN2CCN(c3nc4ccccc4s3)CC2)cc1,2.6,4.6,·,10.5,-12.4,·
O=C(COC(=O)c1ccc(S(=O)(=O)Nc2ccccc2)cc1)NC1CCCC1,-1.9,-14.6,48.0,-6.1,-4.2,·
COc1ccc(-c2csc(NC(=O)CSc3nc(C)nc4sc(C(=O)O)c(C)c34)n2)cc1,13.4,-9.1,-20.5,-51.7,30.2*,22.4
O=C(Nc1ccc([N+](=O)[O-])cc1)Nc1nc(-c2ccc(Cl)s2)cs1,-10.2,-13.4,-0.8,-4.4,51.0*,5.0
O=C(Nc1cccc2nsnc12)c1ccc(-c2cccc(Cl)c2)o1,12.1,·,-12.7,10.5,45.3*,5.2
FC(F)Oc1ccc(NC(=S)NNc2ccnc3cc(Cl)ccc23)cc1,4.2,15.3,25.4,-16.3,31.8*,18.1
O=C(/C=C/c1ccccc1O)c1ccco1,-7.2,28.5,13.3,-3.2,2.3,·
COc1ccc(CCN2CCCC(CN(C)C(=O)c3ccoc3)C2)cc1 (stereo not given),5.1,7.8,-5.8,-0.6,-3.2,·
CN1C(=O)/C(=C\c2ccccc2F)Sc2ccc(C(=O)NC3CCN(Cc4ccccc4)CC3)cc21,-4.8,1.9,-17.3,7.4,4.2,·
CCOc1ccc(C(=O)Nc2ccc(N3CCCC3)cc2)cc1,4.2,5.9,·,-10.9,34.9*,-4.3
CN[C@H]1C[C@H]2c3cc(N4CCN(C)CC4)ccc3CCN2C(=O)[C@H]1[C@H](C)O,·,·,·,-11.2,-4.0,·
Cc1cc(C)n(C(=O)/C(C#N)=N\Nc2ccccc2[N+](=O)[O-])n1,-0.6,8.9,-10.8,-4.4,-1.3,·
Clc1ccc(-c2ccc(/C=N/Nc3nncc(-c4ccccc4)n3)o2)cc1,-8.2,3.9,8.7,0.4,37.9*,12.9
COC(=O)[C@]1(Cc2ccccc2)N[C@H](CN(C)S(=O)(=O)c2ccc(C(F)(F)F)cc2)[C@@H]2C(=O)N(Cc3ccccc3)C(=O)[C@@H]21,21.4,·,-7.3,17.9,12.1,·
CCCCn1c(SCCN2CCCCC2)nc2c1c(=O)n(C)c(=O)n2C,·,·,·,-4.9,-1.4,·
C#CCCc1cscc1/C=[N+](\[O-])c1ccc(C(=O)OCC)cc1,3.4,·,-25.4,4.4,1.0,·
COc1ccc(C(=O)NC(=S)Nc2nc(-c3ccc(OC)c(Br)c3)cs2)cc1Br,-6.0,·,-4.0,24.2,33.2*,0.5
CCc1nnc(NC(=O)CSc2nc(-c3ccccc3)cc(-c3ccc(F)cc3)c2C#N)s1,2.8,-8.1,-8.5,-7.6,43.9*,3.6
OC(c1ccc(F)c(F)c1)c1ncc(-c2cccc(F)c2)[nH]1 (stereo not given),·,·,·,4.4,-7.0,·
COc1ccccc1-n1c(SCc2cc(=O)oc3cc(O)ccc23)nc2ccccc2c1=O,10.6,-1.0,-9.9,21.0,31.8*,57.5*
O=C1C(=O)N(C2CCCC2)C(=O)N1Cc1c(F)cccc1Cl,-6.7,-9.0,-9.0,-0.6,-5.3,·

# Screening results deposited in PubChem by several laboratories.
